PD-1 reversal: activators reversing PD-1 mediated T-cell inhibition; primary human CD4 T cells, PD-L1 beads, CellTiter-Glo 96 h; activation, % (test concentration not listed); 29,000 tested, under 10 active; call rule not given here
YB-1 expression: YB-1 expression inhibition. U2OS, qRT-PCR YB-1 vs CDIP delta delta Cp, 16 h; active compounds read high; zero = DMSO, each unit about twofold. delta delta Cp (YB-1 minus CDIP) (concentration not given with the values). 30,000 compounds, 0.37% hits. AID 434959;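 active = delta delta Cp rounded down to an integer at or above 3, about 3 SD of DMSO wells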;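 note: higher means less YB-1 transcript or more CDIP transcript relative to DMSO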
NOMO-1 viab: STK33 inhibitor candidate reducing NOMO-1 cell viability; 37,000 compounds, 7.5% hits; inhibition, % (concentration not given with the values); NOMO-1 AML viability, CellTiter-Glo luminescence, 72 h; in the data active = inhibition above about 80%
U2OS ROS induce: inducers of reactive oxygen species in cancer cells. U2OS ROS induction, H2DCF-DA fluorescence. ROS induction (% of piperlongumine), % at 10 µM. 46,000 compounds, 2% hits; in the data active = ROS induction above about 79%, passing the limit was not always enough
Numbers stand for hits; - = inactive; ? = inconclusive; . = not tested or not shown. Shown is part of a subset that was picked to be rich in hits.

SMILES	PD-1 reversal	YB-1 expression	NOMO-1 viab	U2OS ROS induce
Cc1cc(OCC(O)CNC(C)(C)C)ccc1Cl (configuration not stated)	.	.	.	-
O=S(=O)(N[C@@H]1CCCN(Cc2ccc(OCCO)cc2)C1)c1ccc(Cl)cc1	.	-	.	-
C[C@H](CO)N1C[C@H](C)[C@H](CN(C)Cc2ccc(Oc3ccccc3)cc2)Oc2ccc(NC(=O)Nc3ccc(C(F)(F)F)cc3)cc2CC1=O	-	-	119.3	-
Cc1ccc(S(=O)(=O)Nc2ccc3c(c2)C(=O)N([C@H](C)CO)C[C@H](C)[C@@H](CN(C)CC2CCCCC2)OCCCC[C@@H](C)O3)cc1	-	-	-	-
Cc1noc(C)c1S(=O)(=O)Nc1cccc2c1O[C@@H](CN(C)Cc1ccc(C(=O)Nc3ccccc3N)cc1)[C@@H](C)CN([C@H](C)CO)C2=O	-	-	83	-
O=C(CSc1n[nH]c(-c2ccc(Cl)cc2Cl)n1)N1CCc2ccccc21	-	.	-	-
Cc1coc(C)c1C(=O)CC1(O)C(=O)N(Cc2ccc(Cl)cc2)c2ccccc21 (configuration not stated)	-	.	-	-
COc1ccc(NC(=O)Nc2ccc3c(c2)C(=O)N([C@H](C)CO)C[C@H](C)[C@@H](CN(C)Cc2ccc(Cl)c(Cl)c2)OCCCC[C@@H](C)O3)cc1	.	-	-	-
COC(=O)c1ccc(NC(=O)CN(c2ccc(F)cc2)S(C)(=O)=O)cc1	-	.	-	-
O=c1n(CCCN2CCN(c3cccc(Cl)c3)CC2)nc2ccccn12	.	-	-	-
Cc1cc(C(C)(C)C)c(O)c(C(C)(C)C)c1	.	-	-	-
Cc1csc(/C=C2\CCc3c(cnc4ccc5ccccc5c34)C2=O)c1	.	.	.	-
Cc1c(CO)c2ccccc2n1Cc1ccccc1C#N	-	.	121	-
COc1ccc(CN(C)C[C@@H]2Oc3c(NC(=O)Nc4ccc(OC)cc4)cccc3C(=O)N([C@@H](C)CO)C[C@@H]2C)cc1	-	-	-	-
CC(=O)Oc1ccc2ccc3ccc(OC(C)=O)c4ccc1c2c34	-	-	127	-
COc1cc2c(c(O)c1OC)C(=O)CC(c1ccc(O)cc1)O2 (configuration not stated)	-	-	-	-
[N-]=[N+]=NCc1ccccc1C[C@]1(C(=O)N2CCCCC2)N=C(c2ccc(OCCCO)cc2)O[C@H]1c1ccccc1	.	-	.	155
CC(C)(C)c1cc(O)c(C(C)(C)C)cc1O	.	-	114	-
C[C@H]1CN([C@@H](C)CO)C(=O)c2cc(NC(=O)Cc3ccccc3)ccc2O[C@H]1CN(C)Cc1ccc(C(=O)Nc2ccccc2N)cc1	-	-	108	-
COc1ccc(NC(=O)Nc2cccc3c2O[C@H](CN(C)Cc2ccc(Cl)c(Cl)c2)[C@@H](C)CN([C@H](C)CO)C3=O)cc1	-	-	103	-
COc1cc([C@@H]2c3cc4c(cc3[C@H](O)[C@H]3COC(=O)[C@@H]23)OCO4)cc(OC)c1OC	.	-	108	-
O=C(CC1(O)C(=O)N(Cc2ccc(Cl)cc2)c2ccc(Cl)cc21)c1ccco1 (configuration not stated)	-	.	113.9	-
COc1ccc(NC(=O)CSc2nnc(-c3cccs3)n2-c2ccc(F)cc2)cc1	-	.	-	-
CCOc1ccc(C(=O)Nc2cc(C)ccn2)cc1	.	.	.	-
C[C@H](CO)N1C[C@H](C)[C@H](CN(C)Cc2ccc(-c3ccccc3)cc2)Oc2ccc(NC(=O)Nc3ccccc3)cc2CC1=O	-	-	113	-
SMILES	PD-1 reversal	YB-1 expression	NOMO-1 viab	U2OS ROS induce
C[C@@H]1CCCCO[C@@H](CN(C)Cc2ccc(Cl)c(Cl)c2)[C@@H](C)CN([C@H](C)CO)C(=O)c2cc(NC(=O)NC3CCCCC3)ccc2O1	-	-	112.1	-
C[C@H]1CN([C@@H](C)CO)C(=O)c2cc(NC(=O)Cc3cn(C)c4ccccc34)ccc2O[C@@H]1CN(C)Cc1ccc(C(F)(F)F)cc1	.	-	-	122.4
CCn1c(SCC(=O)Nc2ccc(Cl)cc2Cl)nnc1-c1cccc(C)c1	-	.	-	-
CCOC(=O)COc1c(C#N)sc2c1c(=O)n(-c1ccccc1)c(=S)n2-c1ccccc1	-	-	112.2	-
C[C@@H]1CN([C@H](C)CO)C(=O)Cc2cc(NC(=O)Nc3ccc(C(F)(F)F)cc3)ccc2O[C@@H]1CN(C)Cc1ccncc1	-	-	?	-
Cc1noc(C)c1S(=O)(=O)Nc1ccc2c(c1)C(=O)N([C@H](C)CO)C[C@@H](C)[C@@H](CN(C)Cc1ccc(C(=O)Nc3ccccc3N)cc1)O2	-	-	107.9	-
